Bioassay records: PubChem BioAssay, several laboratories
Sampled rows, rich in hits. Any-hit rate of the full collection: about 0.74%.
Rv3671c inh: inhibitors of M. tuberculosis serine protease Rv3671c; inhibition, % at 5.96 µM; AID 2606; 320,000 tested, 0.048% active; P9WHR9; in the data active = inhibition above about 38%;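 note: extracellular domain of Rv3671c used as enzyme; 0% = enzyme with DMSO and 100% = no enzyme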
Mtb UGM inh: inhibitors of M. tuberculosis UDP-galactopyranose mutase. purified UGM, fluorescence polarization probe displacement. inhibition, % at 10 µM. 320,000 tested, 0.06% active. AID 504406; in the data active = inhibition above about 10%, passing the limit was not always enough; inconclusive = no clear call, values can overlap the other calls
Target sequence (P9WIQ1 whole entry, looked up): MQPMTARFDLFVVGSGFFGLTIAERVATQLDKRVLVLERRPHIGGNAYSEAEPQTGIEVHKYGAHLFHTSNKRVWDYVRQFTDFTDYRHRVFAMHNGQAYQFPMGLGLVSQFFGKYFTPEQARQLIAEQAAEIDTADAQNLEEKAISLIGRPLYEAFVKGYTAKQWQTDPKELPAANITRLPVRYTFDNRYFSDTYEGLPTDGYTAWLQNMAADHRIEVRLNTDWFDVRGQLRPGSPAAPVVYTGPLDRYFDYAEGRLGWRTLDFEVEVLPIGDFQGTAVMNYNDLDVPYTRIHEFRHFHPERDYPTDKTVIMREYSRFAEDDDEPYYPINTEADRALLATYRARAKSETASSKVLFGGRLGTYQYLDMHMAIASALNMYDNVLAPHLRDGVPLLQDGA
FadD28 binding: blocks FadD28 binding to the bisubstrate probe | fluorescence polarization | inhibition, % at 12.5 µM | 360,000 tested, 0.22% active | AID 588549; in the data active = inhibition above about 8.5%, passing the limit was not always enough; inconclusive = no clear call, values can overlap the other calls
Mtb bLac sens: beta-lactam sensitization of Mtb H37Rv. M. tuberculosis H37Rv growth with meropenem, percent inhibition. inhibition, % at 25 µM. 330,000 tested, 0.27% active; call rule not given here;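 note: growth measured after seven days incubation then overnight dye step; 0% = bacteria only wells and 100% = bacteria with antibiotic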
BH1578 lux ind: induces V. cholerae light production without autoinducers; V. cholerae BH1578 lux reporter, luminescence, 6 h; activation, % at 18.7 µM; 350,000 tested, 0.16% active; AID 588436; in the data active = activation mostly above about 9.7%, no sharp cut-off; inconclusive = no clear call, values can overlap the other calls; inactive = mostly below about 3.7%
MazEF act: increases E. coli MazEF RNase cleavage of RNA. P0AE70. 350,000 tested, 0.32% active. activation, % at 20 µM. FAM/BHQ RNA-DNA oligo cleavage fluorescence, 5 h; in the data active = activation above about 50%
Target sequence (P0AE70 whole entry, looked up): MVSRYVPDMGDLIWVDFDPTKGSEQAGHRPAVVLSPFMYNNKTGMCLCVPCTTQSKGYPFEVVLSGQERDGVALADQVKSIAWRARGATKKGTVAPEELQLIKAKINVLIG
An asterisk follows results filed as active.

Screening CCOC(=O)c1c(C)[nH]c(C(=O)COc2ccc3ccc(=O)oc3c2)c1C returned Rv3671c inh -13, Mtb UGM inh 1, FadD28 binding -3, Mtb bLac sens 3, BH1578 lux ind 0 and MazEF act -8.
For CCOc1ccc(Cl)cc1-c1cc(C(=O)Nc2ccc(C(C)C)cc2)[nH]n1 the results were FadD28 binding -3 and BH1578 lux ind 0.
For COc1cc2c3nnc(-c4ccc(F)cc4)c-3cn(Cc3ccc(C)cc3)c2cc1OC the results were Rv3671c inh 3, Mtb UGM inh 15*, FadD28 binding -1, Mtb bLac sens -5, BH1578 lux ind 0 and MazEF act -6.
`COc1cccc2c1C(=O)c1c(O)c3c(c(O)c1C2=O)C[C@@](O)(C(=O)CO)C[C@@H]3O[C@H]1C[C@H](N)[C@H](O)[C@H](C)O1` gave Rv3671c inh 30, Mtb UGM inh 40*, FadD28 binding 63*, Mtb bLac sens 97, BH1578 lux ind 0 and MazEF act inactive.
Cn1cccc1/C=C1\SC(=S)N(NC(=O)c2ccccc2Cl)C1=O was read as Rv3671c inh 2, Mtb UGM inh 2, FadD28 binding -9, Mtb bLac sens -5, BH1578 lux ind -2 and MazEF act -18.
`O=C(NN1C(=O)/C(=C\c2ccc(O)c([N+](=O)[O-])c2)SC1=S)c1ccccc1Cl` gave Rv3671c inh 5, Mtb UGM inh 2, FadD28 binding 15*, Mtb bLac sens 58, BH1578 lux ind -8 and MazEF act -13.
Screening CC(C)c1ccc(OCC(=O)N2CCN(C(=O)c3ccco3)CC2)cc1 returned Mtb UGM inh 0, FadD28 binding -3, Mtb bLac sens -4, BH1578 lux ind 0 and MazEF act 3.
For C[C@H]1CN(CCc2ccccc2)C(=O)[C@@H]1CC(=O)Nc1ccccc1 the results were FadD28 binding -4, BH1578 lux ind 0 and MazEF act -4.
`CCN(CC)c1ccc(N)cc1` gave Rv3671c inh 0, Mtb UGM inh -1, FadD28 binding -1, Mtb bLac sens 100, BH1578 lux ind 0 and MazEF act 99*.
CCOC(=O)N1CCN(C(=O)c2cc(COc3c(F)cccc3F)on2)CC1 was read as Rv3671c inh -17, Mtb UGM inh 1, FadD28 binding 1, Mtb bLac sens -5, BH1578 lux ind 1 and MazEF act -2.
`COCCNC(=O)Cn1cc(C=C2C(=O)NC(=O)NC2=O)c2ccccc21` gave Rv3671c inh 2, Mtb UGM inh 42*, FadD28 binding 0, Mtb bLac sens -1, BH1578 lux ind inactive and MazEF act -500.
`CN(C)c1cc(-c2ccc(Cl)cc2)oc(=O)c1Cl` gave Rv3671c inh 1, Mtb UGM inh 2, FadD28 binding -1, Mtb bLac sens -10, BH1578 lux ind -1 and MazEF act 5.
CCCCN(C=O)c1c(CC)nc2ccc(C(=O)N(C)Cc3ccccc3)cn12 was read as FadD28 binding -2 and BH1578 lux ind -1.
Screening COc1ccc(CNc2ncc(-c3cccc([N+](=O)[O-])c3)n2C)c(OC)c1OC returned Rv3671c inh 3, Mtb UGM inh 0, FadD28 binding 0, Mtb bLac sens 2, BH1578 lux ind inactive and MazEF act -2.
Screening COc1cccc2c1C(=O)c1c(O)c3c(c(O)c1C2=O)C[C@@](O)(C(=O)CO)C[C@@H]3OC1CC(N)C(O)C(C)O1 (stereo not given in full) returned FadD28 binding 53*, BH1578 lux ind inactive and MazEF act -316.
`CCOC(=O)C1=C(C)N(CC(C)C)C(=O)/C1=C\c1cccs1` gave Rv3671c inh 4, Mtb UGM inh 1, FadD28 binding 1, Mtb bLac sens 6, BH1578 lux ind 0 and MazEF act 59*.
Screening O=C(NCc1ccccc1)c1ccc2c(=O)[nH]c3c(C(=O)NCC4CCCO4)sc(=S)n3c2c1 (stereo not given) returned Rv3671c inh 3, Mtb UGM inh 0, FadD28 binding 23*, Mtb bLac sens 20, BH1578 lux ind inactive and MazEF act -3.
Screening CN(C)Cc1c(C(=O)N/N=C/c2cccc(OCc3ccc(F)cc3)c2)nnn1-c1nonc1N returned Rv3671c inh -4, Mtb UGM inh 0, FadD28 binding -1, Mtb bLac sens 2, BH1578 lux ind -1 and MazEF act 99*.
For CCn1c(N)c(C(=O)NCC2CCCO2)sc1=S (stereo not given) the results were Rv3671c inh 1, Mtb UGM inh -2, FadD28 binding -2, Mtb bLac sens 0, BH1578 lux ind 0 and MazEF act -2.
COc1ccc(-c2cc(=O)oc3c(C)c(OC(C)C(C)=O)ccc23)cc1 (stereo not given) was read as Rv3671c inh -13, Mtb UGM inh -1, FadD28 binding 0, Mtb bLac sens 0, BH1578 lux ind inactive and MazEF act 1.
Screening Cc1nc(SCC(=O)c2cc3ccccc3oc2=O)c(C#N)c(-c2cccs2)c1C(=O)Nc1ccccc1 returned Rv3671c inh -4, Mtb UGM inh -5, FadD28 binding 0, Mtb bLac sens -2, BH1578 lux ind 2 and MazEF act 61*.
`CC(OC(=O)c1c2c(nc3ccccc13)/C(=C\c1ccc3c(c1)OCO3)CCC2)C(=O)Nc1ccc(S(N)(=O)=O)cc1` (stereo not given) gave FadD28 binding -1, BH1578 lux ind 0 and MazEF act 165*.
O=C(NCCO)c1ccc2nc(-c3ccco3)c(-c3ccco3)nc2c1 was read as Rv3671c inh 9, Mtb UGM inh 0, FadD28 binding 13*, Mtb bLac sens 5, BH1578 lux ind inactive and MazEF act -22.
`O=C1CSC(=S)N1N=Cc1c(O)ccc2ccccc12` gave FadD28 binding -1, BH1578 lux ind -1 and MazEF act 590*.
For Cc1cccn2c(=O)c(/C=C3\SC(=S)NC3=O)c(NCCCN3CCOCC3)nc12 the results were Rv3671c inh -14, Mtb UGM inh -5, FadD28 binding 5, Mtb bLac sens 2, BH1578 lux ind -1 and MazEF act -129.
For Cc1ccccc1OCCn1cc(C(=S)N2CCN(C)CC2)c2ccccc21 the results were Rv3671c inh 1, Mtb UGM inh -1, FadD28 binding -3, Mtb bLac sens 4, BH1578 lux ind 0 and MazEF act 2.
C(=N\NC1=Nc2cccc3cccc1c23)/c1ccccc1 was read as Rv3671c inh -19, Mtb UGM inh -2, FadD28 binding 0, Mtb bLac sens inconclusive, BH1578 lux ind 0 and MazEF act 509*.
`O=[N+]([O-])c1ccc(/C=N/n2cnc3ccccc32)s1` gave Rv3671c inh -10, Mtb UGM inh 11*, FadD28 binding 0, Mtb bLac sens 100, BH1578 lux ind 0 and MazEF act 189*.
